Mtb bLac sens = beta-lactam sensitization of Mtb H37Rv; M. tuberculosis H37Rv growth with meropenem, percent inhibition; inhibition, % at 25 µM; 330,000 tested, 0.27% active; AID 434955; call rule not given here;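 also: growth measured after seven days incubation then overnight dye step; 0% = bacteria only wells and 100% = bacteria with antibiotic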
RN4220 kill = kills Staphylococcus aureus RN4220. S. aureus RN4220 growth, OD600, 16 h. inhibition, % (concentration not given with the values). 330,000 tested, 0.33% active; in the data active = inhibition above about 85%;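 also: plate controls were untreated cells for no effect and reference antibiotic for full effect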
Sa ugtP lethal = growth inhibition of S. aureus ugtP deletion strain; 330,000 tested, 0.54% active; S. aureus RN4220 ugtP deletion, OD600 growth, 16 h; growth inhibition, % (concentration not given with the values); AID 1259309; in the data active = growth inhibition above about 68%;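 also: plate controls were untreated wells for no effect and antibiotic for full effect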
Mtb hypoxia inh = reduces hypoxia-regulated biosensor signal in M. tuberculosis | M. tuberculosis hypoxia-regulated fluorescent reporter, fluorescence | fluorescence inhibition, % (no concentration beside the values) | 300,000 tested, 0.1% active | AID 1159583; in the data active = fluorescence inhibition mostly above about 23%, no sharp cut-off; inactive = mostly below about 17%
PriA SSB inh = K. pneumoniae PriA-SSBct interaction inhibition; AlphaScreen SSBct-PriA binding, biotinylated peptide; inhibition, % at 33 µM; 430,000 tested, 0.6% active; AID 1272365; in the data active = inhibition mostly above about 37%, no sharp cut-off; inactive = mostly below about 20%;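 also: plate controls were negative control peptide for no effect and reference peptide for full effect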
Starred values were filed as active, the others as inactive; . = no result shown; ! = not active in a repeat. Hits are enriched below; roughly 1% of the tested compounds scored in any of these assays.

SMILES | Mtb bLac sens | RN4220 kill | Sa ugtP lethal | Mtb hypoxia inh | PriA SSB inh
O=C1NC(=O)/C(=C/c2ccccc2OCc2ccccc2)S1 | 7 | 63 | 62 | 11 | -6
O=C(CCCc1ccccc1)N1CCc2[nH]c(=O)ccc2C1 | . | . | . | . | -11
Clc1nc2ccccc2nc1-c1ccccc1 | -5 | 9 | -1 | 14 | -17
C=CCCCCCCCCC(=O)N1CCN(c2cc3c(cc2F)c(=O)c(C(=O)O)cn3CC)CC1 | 6 | -5 | 93* | 3 | -9
O=C(c1cccs1)N(CCCn1ccnc1)c1nc2c(Cl)cccc2s1 | . | . | . | . | 77*
COc1ccc(C(CC(=O)c2ccco2)Sc2cccc3cccnc23)cc1OC (stereo not given) | . | . | . | . | 81*
O=C(/C=C\c1ccccc1)N1CCC(c2nnc(C3CC3)s2)CC1 | . | . | . | . | 1
Nc1cc(-c2cccs2)no1 | . | . | . | . | 8
Cc1ccc(S(=O)(=O)NC[C@H]2CCCN2c2ccccc2)s1 | . | . | . | . | 34*
O=S(=O)(NCc1ccnc(-c2ccsc2)c1)c1cccc2nsnc12 | . | . | . | . | -4
Cc1cccc(NC(=O)CSc2ccc(-c3ccccn3)nn2)c1 | . | . | . | . | 71*
CC/C(=C\C=C\[C@@H]1C=C[C@@H]2CCC[C@H]2[C@@H]1C(=O)c1ccc[nH]1)[C@@H]1O[C@@H]([C@@H](C)C(=O)O)CC[C@@H]1C | -3 | 100* | 99* | 10 | 7
Cc1ccnc(Nc2ccc(NCCNC(=O)Nc3cccc(C(F)(F)F)c3)nn2)c1 | . | . | . | . | 32*
Cc1cc(=O)[nH]c(NN=Cc2c(C)nn(-c3ccccc3)c2C)n1 | . | -2 | 5 | 9 | -1
Nc1c(Cl)cc(C2=NCCn3nc4cc([N+](=O)[O-])ccc4c32)cc1Cl | 2 | . | . | . | 8
CCOC(=O)/C(C#N)=C/C=C1\C=Cc2ccccc2N1CC | 5 | 10 | 2 | 43* | 18
O=C(NCCn1nc(-c2cccs2)ccc1=O)Nc1ccccc1Cl | . | . | . | . | -2
Cc1ccc(C2C(=C(O)c3ccc4c(c3)OCCO4)C(=O)C(=O)N2Cc2cccnc2)cc1 (stereo not given) | . | . | . | . | 12
CC(=NNc1ccc([N+](=O)[O-])cc1)c1c[nH]c2ccccc12 | . | -6 | -25 | 9 | 40*
Cc1cc2cc(CNS(=O)(=O)N(C)C)ccc2[nH]1 | -7 | -7 | -5 | 5 | 46*!
Cc1ccc2c(c1)-c1ncc(C(=O)c3cc(Br)ccc3O)cc1CO2 | 16 | 12 | 63 | 1 | .
CC(C)N(C(=O)Nc1ccc2nccnc2c1)C(C)C | -6 | -8 | -11 | . | 79*
O=C(NCc1ccc(F)cc1)c1ccc(N2CCc3ccccc32)c([N+](=O)[O-])c1 | 4 | -3 | -6 | 8 | 74*
NC(=NOC(=O)/C=C/c1ccccc1Cl)c1ccncc1 | . | . | . | . | -12
CCCCn1c(NC(=O)c2ccccc2)c(S(=O)(=O)c2ccc(C)cc2)c2nc3ccccc3nc21 | . | . | . | . | 54*
SMILES | Mtb bLac sens | RN4220 kill | Sa ugtP lethal | Mtb hypoxia inh | PriA SSB inh
CCN(CC)C(=O)c1cccc2nc3ccccc3nc12 | -2 | 3 | 3 | 0 | -1
c1ccc(-c2nnc(-c3ccccn3)nc2NC2CCCCC2)cc1 | 82 | 97* | 89 | . | 101*
Cc1onc(-c2c(F)cccc2Cl)c1C(=O)Nc1ccc(Cl)c(S(=O)(=O)N(C)C)c1 | -4 | -2 | 1 | 3 | 5
CC(=O)NC(=S)Nc1ccc(-c2nc3ccc(C)cc3s2)cc1 | 54 | -5 | -7 | . | -16
c1ccc(Nc2ccccn2)cc1 | -4 | 4 | -5 | -2 | -7
CCCCOc1ccc(NC(=O)NCCn2nc(C(F)(F)F)n(C)c2=O)cc1 | . | . | . | . | 3
CC(=O)N1CCc2c(sc(NC(=O)c3ccc([N+](=O)[O-])o3)c2C#N)C1 | . | 16 | 90* | 40* | 0
CC1CCCN(C(=O)CSc2nnc(-c3cccs3)o2)C1 (stereo not given) | 92 | 5 | 6 | 51* | -7
C=CCN1C(=O)C(C)(C)COc2ccc(NC(=O)c3ccc(F)c(F)c3)cc21 | . | . | . | . | 16
Cc1ccc(SCCc2cc[n+](CC(=O)c3ccccc3)cc2)cc1 | 1 | 3 | 8 | 11 | 17
CS(=O)(=O)N1CCC(C(=O)NCCNc2ccc(-n3cccc3)nn2)CC1 | . | . | . | . | -11
COc1cc(C2C(C#N)=C(N)Oc3n[nH]c(-c4ccncc4)c32)cc(OC)c1OC (stereo not given) | -2 | 2 | 0 | . | 6
Cc1ccc(OCCNc2cc(N3CCN(CCO)CC3)ccc2[N+](=O)[O-])cc1C | 57 | 0 | -5 | -2 | 55*
CN(O)C=c1ccc2c(n1)C(=O)C=CC=2 | . | . | . | . | 95*
CCN1C(=Cc2ccc3ccccc3[n+]2CC)Sc2cc(C)ccc21 | . | 101* | 100* | . | .
CCCCCCCC(=O)NNC(=O)Cc1ccccc1 | 1 | 1 | -2 | 3 | -1
O=C(CSc1n[nH]c(-c2ccccn2)n1)Nc1cccc(Cl)c1 | 99 | 9 | 4 | -7 | 88*
Cc1ccc(C(=O)N/C(=C\c2ccco2)C(=O)NCCCn2ccnc2)cc1 | -7 | -8 | -2 | -3 | 103*
O=C(Nc1cccc(NC(=O)c2cccs2)c1)c1ccc([N+](=O)[O-])o1 | 100 | 28 | 34 | 22 | -12
Cc1ccc(-n2ncc3c(=O)n(NC(=O)Cc4cccs4)cnc32)cc1C | . | . | . | . | -8
CSc1nc2cc(Oc3cccc(Cl)c3Cl)c(Cl)cc2[nH]1 | 58 | 100* | 97* | -4 | -6
O=C(Nc1ccc(Cl)c(Cl)c1)N1CCCCCC1 | 3 | -5 | -8 | 0 | -6
CCOc1ccccc1NC(=O)CSc1nnc(-c2ccco2)n1Cc1ccco1 | -15 | -2 | 6 | -1 | -3
COc1cc2ccccc2cc1C(=O)NN=Cc1cccnc1 | . | 1 | -6 | 48* | -3
CCc1ccc(Nc2ccc(S(=O)(=O)N3CCOCC3)cc2[N+](=O)[O-])cc1 | 1 | 4 | 4 | 12 | 61*
SMILES | Mtb bLac sens | RN4220 kill | Sa ugtP lethal | Mtb hypoxia inh | PriA SSB inh
CCCCCCC(N)CC(=O)O (stereo not given) | . | 0 | 0 | 4 | -2
CC1(c2ccccc2)CC(C)(C)N2C(=O)C(=O)c3cccc1c32 (stereo not given) | -9 | . | . | . | 2
c1ccc(N=Nc2ccc3cccccc2-3)cc1 | 72 | 15 | 95* | 4 | 51*
Fc1ccc(NC(=S)Nc2ccc3nccnc3c2)cc1 | -3 | 0 | -3 | 0 | 45*
CC(C)CC(NC(=O)OCc1ccccc1)C(=O)NC(Cc1ccccc1)C(=O)CCl (stereo not given) | . | . | . | . | -12
COc1ccc(C)cc1-n1nnnc1SC(C)C(=O)NC1CCCC1 (stereo not given) | -7 | 0 | 5 | 25* | 2
COc1ccc(Nc2ccc([N+](=O)[O-])cc2[N+](=O)[O-])cc1 | -6 | 12 | 1 | 8 | 43*
CC(=O)c1c(C)n([O-])c2ccc(C)cc2[n+]1=O | 20 | 16 | 13 | 64* | 10
CCCc1nc(SCC(=O)NC2CCCCC2)c2c(=O)n(C)c(=O)n(C)c2n1 | . | . | . | . | -1
Cc1nc2cc(NC(=O)c3csc(Nc4ccccn4)n3)ccc2s1 | . | . | . | . | -6

Screens deposited in PubChem BioAssay by several laboratories.
